Hits are enriched below; roughly 12% of the tested compounds scored in any of these assays.
BAZ2B block: inhibitors of human BAZ2B bromodomain; Q9UIF8; AlphaScreen BAZ2B-H3K14Ac peptide displacement; Potency, µM (doses to about 114 µM), without a hit: at the highest dose activity change, negative = inhibition, actives largely listed as inhibitors; 360,000 compounds, 4.4% hits; further: on the % scale 0 is the no-effect control and ±100 the full control effect; nearly all actives have a fitted effect of over 60% in size
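Compounds, titrated to a top concentration of 110 uM, were incubated 30 min at room temperature with preformed BAZ2B/acetyl-K14 H3 peptide complex (50 nM each). Proximity signal was measured by AlphaScreen after 20 min with beads.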
JMJD2A Tudor: inhibitors of human JMJD2A Tudor domain. O75164. AlphaScreen JMJD2A-Tudor / H3K4me3 peptide binding. Potency, µM (titrated, usually from 114 µM), without a hit: at the top dose activity change, negative = inhibition, usual class: inhibitors. 390,000 compounds, 4.4% hits. AID 504339; further: on the % scale 0 is the no-effect control and ±100 the full control effect; nearly all actives have a fitted effect of over 50% in size
G9a block: blocks human histone lysine methyltransferase G9a; G9a H3K9 monomethylation, AlphaScreen, 2 h; Potency, µM (titrated, usually from 102 µM), for the others: top-dose activity, negative = inhibition, most hits filed as inhibitors; 350,000 compounds, 8.8% hits; further: on the % scale 0 is the no-effect control and ±100 the full control effect; nearly all actives have a fitted effect of over 75% in size
Target sequence (Q96KQ7 913-1193 limits assumed): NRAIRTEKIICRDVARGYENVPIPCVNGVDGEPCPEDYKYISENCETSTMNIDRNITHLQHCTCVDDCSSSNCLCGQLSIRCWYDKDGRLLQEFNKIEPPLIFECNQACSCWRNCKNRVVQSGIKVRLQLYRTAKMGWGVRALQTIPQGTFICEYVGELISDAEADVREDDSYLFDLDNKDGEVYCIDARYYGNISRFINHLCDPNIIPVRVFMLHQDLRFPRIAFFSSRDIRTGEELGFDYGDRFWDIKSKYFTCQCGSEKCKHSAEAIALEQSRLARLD
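Chemiluminescent proximity detection of H3K9 monomethylation, read after 10 min bead incubation in the dark. Reaction: 20 nM G9a, 500 nM biotin-H3K9 peptide, 20 uM SAM cofactor, 2 h, room temperature, following 15 min enzyme-compound preincubation.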
HP1b binding inh: inhibitors of HP1-beta chromodomain binding to methylated histone tails. AlphaScreen HP1-beta / biotin-H3K9me3 peptide binding. 390,000 compounds, 0.56% hits. P83916. Potency, µM (top dose mostly 114 µM), for inactives: at the highest dose activity change, negative = inhibition, hits mostly inhibitors; further: nearly all actives have a fitted effect of over 70% in size
Target sequence (P83916 whole entry, looked up): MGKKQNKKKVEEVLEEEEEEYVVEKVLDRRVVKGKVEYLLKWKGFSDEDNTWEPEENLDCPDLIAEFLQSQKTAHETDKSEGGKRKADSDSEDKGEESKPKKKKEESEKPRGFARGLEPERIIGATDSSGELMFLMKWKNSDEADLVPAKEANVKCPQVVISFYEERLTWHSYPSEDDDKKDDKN
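Compound inhibition of the preformed complex between 50 nM HP1-beta and 50 nM biotinylated H3K9me3 peptide was read by AlphaScreen. Buffer was PBS pH 7.4 with 0.01% Tween-20. Incubations ran 30 min at room temperature, with 10 ug/mL donor/acceptor beads.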
Sfp inh: blocks B. subtilis Sfp PPTase activity; Q9F4F7; Biochemical Sfp PPTase activity, qHTS; Potency, µM, without a hit: largest response in the series, negative = inhibition, actives largely listed as inhibitors; 310,000 compounds, 3.5% hits;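 further: the enzyme is Sfp with the accession as filed and its product quenches rhodamine fluorescence; 0% = enzyme reaction without inhibitor and -100% = no enzyme wells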
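Reaction rates are the 30-min fluorescence difference (ex 525, em 598 nm) in wells containing 15 nM Sfp, 5 uM rhodamine-CoA and 12.5 uM BHQ-2-YbbR at pH 7.6 with 10 mM MgCl2.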
L3MBTL1 inh: blocks human L3MBTL1. AlphaScreen L3MBTL1–H3K9me1 peptide binding. Potency, µM (titrated, usually from 57.1 µM), for the others: at the top dose activity, negative = inhibition, hits mostly inhibitors. 230,000 compounds, 0.66% hits. AID 485360; further: on the % scale 0 is the no-effect control and ±100 the full control effect; nearly all actives have a fitted effect of over 60% in size
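First, the protein-peptide complex forms for 30 min at room temperature (L3MBTL1 50 nM, biotinylated H3K9me1 peptide 75 nM). Next, compounds are pin-transferred and incubated 30 min. Finally, AlphaScreen beads are added and read after 30 min.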
An asterisk follows results filed as active; ? = inconclusive; · = not tested or not shown; [ ] = remark or other dose. The call rests on the fitted dose curve; in most records, active means well fitted curve in the direction sought with a large enough effect; inconclusive means small, poorly fitted or top-dose-only effect, or another doubt; inactive means no such curve, though single readings can be large; an effect the other way counts as inactive or inconclusive. Potency means the concentration at half of the fitted maximal effect.

SMILES | BAZ2B block | JMJD2A Tudor | G9a block | HP1b binding inh | Sfp inh | L3MBTL1 inh
Cc1cccc(C(=O)Nc2cccc(OC(=O)c3cccc(C)c3)c2)c1 | -13% | 14% | 25%[12.7 µM] | 40% | 14% | 9%
CO[C@@H]1[C@@H]2OP(=O)(O)OC[C@H]2O[C@H]1n1c(Sc2ccc(Cl)cc2)nc2c(N)ncnc21 | · | · | 21%[59 µM] | · | 19% | ·
Cc1ccc(C)c(Cn2nnc3c(=O)[nH]c(C(=O)NCC4CCCO4)nc32)c1 (stereo unspecified) | -4% | ? | -10%[59 µM] | 18% | -14% | 7%
C/C(=N/NC(=O)c1cc2ccccc2cc1O)C1C(=O)c2ccccc2C1=O | ? | 16µM* | 40µM* | 22µM* | 0% | ·
N#Cc1ccc(OCC(=O)OCC(=O)Nc2ccc(N3CCOCC3)cc2)cc1 | 12% | -20% | ? | 4% | · | -2%
FC(F)(F)c1cnc(/C=C/Nc2ccccc2Cl)c(Cl)c1 | -27% | -12% | 107%[59 µM] | 25% | 1% | -5%
Cc1c(Cl)c(-c2n[nH]c(=S)n2CC(C)C)nn1C | 29% | 5µM* | 35µM* | ? | -11% | 11%
O=C(c1cc2ccccc2o1)N1CCN(c2cccc(Cl)c2)CC1 | -2% | -1% | 35% | 26% | 19% | ·
O=C(Cc1ccc(Br)cc1)Nc1ncc([N+](=O)[O-])s1 | 50µM* | -26% | 28µM* | 2% | -29% | ·
CNC(=O)c1ncoc1-c1ccc(Cl)cc1 | 0% | -13% | 0%[59 µM] | 33% | 14% | 2%
CCn1c(CSc2nc3ccccc3[nH]2)nc2cc(C(=O)O)ccc21 | ? | ? | -45%[12.7 µM] | 5% | 3% | ·
CN1C(=O)C2(NCCc3c2[nH]c2ccccc32)c2ccccc21 (stereo unspecified) | -7% | -3% | 5%[12.7 µM] | 19% | 0% | -14%
Cc1cc(C)n(C(=O)c2cc([N+](=O)[O-])cc([N+](=O)[O-])c2)n1 | ? | -36% | 71µM* | -25% | -5% | -6%
COc1cc(NC(=O)c2cc([N+](=O)[O-])ccc2N2CCOCC2)ccc1NC(=O)c1ccco1 | 71µM* | -29% | · | -1% | -12% | ·
CCc1ccc(Cn2c(CNS(=O)(=O)c3ccc4c(c3)CCCC4)nc3cccnc32)cc1 | -7% | -28% | -1%[59 µM] | 8%[57 µM] | · | ·
O=C(CCCN1C(=O)/C(=C/c2cccc(Br)c2)SC1=S)NCCCN1CCOCC1 | 10µM* | 45µM* | 45µM* | -19% | ? | ·
Cc1ccc(Cn2c(CCNc3nc(-c4ccc(Cl)c([N+](=O)[O-])c4)cs3)nc3cc(C(=O)NCCCO)ccc32)cc1 | · | 35µM* | · | 2% | · | ·
COc1ccc(NC2CCCCC2NS(=O)(=O)c2ccc(C)cc2)cc1 (stereo unspecified) | 50µM* | ? | 14µM* | ? | 3% | ·
O=C(c1ccc(C(F)(F)F)cc1)N1CCC(c2noc(-c3ccc(S(=O)(=O)N4CCCC4)cc3)n2)CC1 | -12% | -15% | 0%[59 µM] | 33% | · | ·
CCOC(=O)C1CCN(Cc2cc(C(C)(C)C)c(O)c(C(C)(C)C)c2)CC1 | -25% | -29% | 56µM* | 41% | ? | -9%
O=C(O)CN1C(=O)/C(=C\c2cccc(OCc3ccccc3F)c2)SC1=S | -32% | ? | ? | ? | 10% | ·
O=C(O)CCc1nc(-c2ccccc2)no1 | · | -6%[57.1 µM] | -10%[59 µM] | 49% | 19% | 8%
COc1ccc(C2/C(=C(/O)c3ccc4c(c3)CC(C)O4)C(=O)C(=O)N2Cc2cccnc2)cc1 (stereo unspecified) | -36% | -21% | 40µM* | 54% | 6% | ·
CCCOc1ccc(-c2cccc(NS(=O)(=O)c3cc(OC)ccc3OC)c2)nn1 | -4% | -24% | 7.9µM* | -24%[57 µM] | · | ·
COc1ccc(N2C(=O)CCC(C(=O)N3CCCCC3)C2c2ccc(OC)c(OC)c2)cc1 (stereo unspecified) | 10% | -1% | 56µM* | 12% | 20% | 8%
C/C(=N\NC(=O)c1cccc(S(=O)(=O)N2CCCC2)c1)c1ccc(OCC(=O)N(C)C)cc1 | 6% | -11% | 4% | 7% | · | -4%
